An excerpt weighted towards active compounds, which were near 4.7% of everything screened.
DRD3 agonist: agonists of human D3 dopamine receptor | P35462 | D3R DiscoveRx beta-arrestin cells, luminescence, 90 min | max activation, % | 410,000 compounds, 0.58% hits; in the data active = max activation above about 30%; also: 0% is about no effect
Target sequence (P35462 whole entry, looked up): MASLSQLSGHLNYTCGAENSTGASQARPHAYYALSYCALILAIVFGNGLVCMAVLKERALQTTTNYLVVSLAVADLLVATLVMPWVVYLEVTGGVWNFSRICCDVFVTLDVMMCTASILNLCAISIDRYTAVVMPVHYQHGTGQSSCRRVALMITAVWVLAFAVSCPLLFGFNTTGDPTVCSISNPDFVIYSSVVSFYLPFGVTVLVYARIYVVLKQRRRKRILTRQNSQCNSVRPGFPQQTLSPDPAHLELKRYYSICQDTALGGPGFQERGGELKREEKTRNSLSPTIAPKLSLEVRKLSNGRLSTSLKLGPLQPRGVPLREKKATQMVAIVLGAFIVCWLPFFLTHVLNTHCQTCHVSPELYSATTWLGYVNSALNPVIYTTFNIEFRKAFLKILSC
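Agonist mode: compounds and dopamine controls were applied to plated cells for 90 min at 37 degrees C after an overnight attachment at 1500 cells/well. Luminescent read-out followed 30 - 60 minutes at room temperature with DiscoveRx detection reagent.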
ATXN viability: cell viability loss in ATXN counter-screen; Potency, µM (highest dose often 56.7 µM), usual class: cytotoxic; 400,000 compounds, 0.49% hits; S2 cells (HEK-293 line with an ATXN2-luciferase reporter) viability, CellTiter-Fluor protease fluorescence, 24 h; AID 651635; also: potency is read from the fitted curve at half-maximal effect; nearly all actives have a fitted effect of over 40% in size
HepG2 tox-1: counter-screen for TGF-b inhibitors: cytotoxicity in HepG2 cells; Potency, µM (doses to about 46.1 µM), for the others: at the top dose activity change, negative = cytotoxicity, hits mostly cytotoxic; 410,000 compounds, 0.76% hits; HepG2 CAGA-GFP viability, ATP luminescence, 18 h; also: potency is read from the fitted curve at half-maximal effect
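CellTiter-Glo luminescence gave cytotoxicity after 18 hours at 37 degrees C. The cells were HepG2 CAGA-GFP in 1% FBS DMEM, stimulated with 500 pg/mL TGF-beta after compound addition. %Activity was normalised to no-cell wells (complete cell-killing) and DMSO (no toxicity), and curves were fitted and classified.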
TGFb inhibitor: inhibitors of TGF-b signaling; HepG2 CAGA-GFP TGF-b/SMAD3 reporter, GFP fluorescence, 18 h; TGF-beta stimulated, 500 pg/mL final; Potency, µM (series often up to 46.1 µM), without a hit: top-dose activity, negative = inhibition, most hits filed as inhibitors; 410,000 compounds, 1.2% hits; also: potency is read from the fitted curve at half-maximal effect; % is scaled to controls: 0 for no effect and ±100 for the full control effect; nearly all actives have a fitted effect of over 65% in size
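HEPG2 CAGA-GFP cells (1000/well, DMEM with 1% FBS) were pre-incubated 2 h at 37 degrees C, given compound by pin tool, then stimulated with TGF-beta at 500 pg/mL final for 18 h before per-cell GFP fluorescence imaging.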
ATXN2 expr inh: inhibitors of ATXN2 expression; 360,000 compounds, 0.72% hits; AID 1745845; HEK-293 ATXN2-luciferase reporter, luminescence, 24 h; Potency, µM (highest dose often 57 µM), for the others: at the top dose activity change, negative = inhibition, usual class: inhibitors; also: potency is read from the fitted curve at half-maximal effect; % is scaled to controls: 0 for no effect and ±100 for the full control effect; nearly all actives have a fitted effect of over 55% in size
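ATXN2-luciferase reporter cells (luciferase flanked by upstream and downstream ATXN2 gene portions) were treated 24 h at 37 °C with compounds at up to 57 uM. SteadyGlo luminescence gave expression; GF-AFC fluorescence gave viability.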
DRD3 antagonist: blocks the human D3 dopamine receptor. 360,000 compounds, 2.5% hits. D3R cells, DiscoveRx beta-arrestin luminescence, antagonist mode; hits give low values. max response, negative = inhibition, %; in the data active = max response below about -50%; inconclusive = no clear call, values can overlap the other calls; also: % is scaled to controls: 0 for no effect and ±100 for the full control effect
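Cells plated overnight at 1500 cells/well, then exposed to library compounds with dopamine controls for 90 minutes at 37 degrees C. DiscoveRx reagent added for 30–60 minutes at room temperature; luminescence read, quantitative HTS format.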
TGFb confirm: confirmation of TGF-b signaling inhibitors in HepG2 reporter cells; AID 720534; shares compounds with TGFb inhibitor; 1,600 compounds, 63% hits; Potency, µM (doses to about 46.1 µM), without a hit: at the highest dose activity, negative = inhibition, usual class: inhibitors; HepG2 CAGA-GFP TGF-b reporter, GFP fluorescence, 18 h; cells stimulated with TGF-beta, 500 pg/mL; also: potency is read from the fitted curve at half-maximal effect; % is scaled to controls: 0 for no effect and ±100 for the full control effect; nearly all actives have a fitted effect of over 65% in size
HepG2 tox-2: HepG2 cytotoxicity, TGF-b inhibitor counterscreen | shares compounds with TGFb inhibitor | Potency, µM (doses to about 46.1 µM), for inactives: at the highest dose activity, negative = cytotoxicity, hits mostly inhibitors | 1,600 compounds, 27% hits | HepG2 CAGA-GFP viability, ATP luminescence, 18 h; cells stimulated with TGF-beta, 500 pg/mL; also: potency is read from the fitted curve at half-maximal effect; % is scaled to controls: 0 for no effect and ±100 for the full control effect; nearly all actives have a fitted effect of over 70% in size
CCL64 TGFb inh: orthogonal confirmation of TGF-b inhibitors in CCL64 cells; Potency, µM (top dose mostly 46.1 µM), without a hit: at the top dose activity, negative = inhibition, most hits filed as inhibitors; CCL64 CAGA-GFP reporter, TGF-b stimulated, GFP fluorescence, 18 h; 1,600 compounds, 41% hits; shares compounds with TGFb inhibitor; also: potency is read from the fitted curve at half-maximal effect; nearly all actives have a fitted effect of over 65% in size
COP TGFb inh: TGF-b inhibition validated with COP promoter. shares compounds with TGFb inhibitor. HepG2 COP-GFP TGF-b reporter, GFP fluorescence, 18 h; cells stimulated by added recombinant TGF-beta. Potency, µM (series often up to 46.1 µM), for the others: at the highest dose activity, negative = inhibition, actives largely listed as inhibitors. 1,600 compounds, 3% hits. AID 720537; also: potency is read from the fitted curve at half-maximal effect; nearly all actives have a fitted effect of over 70% in size
* marks the source's active call; other numbers are inactive results; i = inactive; ? = inconclusive; . = no result shown. Unless noted, calls follow the shape of the dose curve; as a rule, active = well fitted curve in the direction sought with a large enough effect; inconclusive = small, poorly fitted or top-dose-only effect, or another doubt; inactive = no such curve, though single readings can be large; an effect the other way counts as inactive or inconclusive.

SMILES	DRD3 agonist	ATXN viability	HepG2 tox-1	TGFb inhibitor	ATXN2 expr inh	DRD3 antagonist	TGFb confirm	HepG2 tox-2	CCL64 TGFb inh	COP TGFb inh
O=C(Nc1cccc([N+](=O)[O-])c1)c1cc2ccccc2cc1O	-7	?	-39%	4µM*	?	-2	6.5µM*	4.1µM*	4.6µM*	61%
COc1cc(=O)n2c(c1C(=O)N(C)Cc1cscn1)CCN(C(=O)c1ccc(C)c(C)c1)CC2	.	i	.	.	.	.	.	.	.	.
CS(=O)(=O)Oc1ccc2c(NC(N)=O)c(C(=O)c3ccc(Cl)cc3Cl)oc2c1	.	.	.	.	119%	.	.	.	.	.
C[C@H](CSC(=O)c1ccccc1)C(=O)N1C[C@@H](Sc2ccccc2)C[C@H]1C(=O)O	2	i	.	.	.	.	.	.	.	.
COc1ccc(CN2CC[C@H]3C=CC[C@@H](C(=O)N4CCN(c5ccccc5)CC4)[C@H]3C2=O)cc1OC	.	.	9%	1%	.	.	.	.	.	.
O=C(CSCc1cnn(-c2ccccc2)c1-n1cccc1)Nc1ccc(F)cc1F	-20	.	-43%	?	.	.	.	.	.	.
NC(=O)c1ccsc1NC(=O)c1ccc(S(=O)(=O)N2CCCc3ccccc32)cc1	6	?	-16%	11µM*	?	42	5.2µM*	?	16µM*	-1%
CCCCNC(=O)/C(=C\c1ccc([N+](=O)[O-])o1)NC(=O)c1ccccc1	4	i	-25%	?	?	-4	.	.	.	.
CCN(CC)C(=O)[C@H]1C[C@H](CC(=O)NC/C=C(\C)CCC=C(C)C)C(=O)N2CCc3c([nH]c4cc(CCC(=O)N(C)C)ccc34)[C@]12C	-6	?	-23%	13µM*	?	-8	23µM*	?	?	55%
CCCCn1c2ccc(F)cc2c2nnc(SCCN(CC)CC)nc21	-20	i	-22%	-17%	-13%	.	.	.	.	.
CCC(C(=O)NCCc1ccccc1)n1nc(C)n2c(cc3sccc32)c1=O (centres undefined)	-9	.	-1%	-29%	.	.	.	.	.	.
O=C(NCC(c1ccco1)N1CCCCC1)c1ccc(COc2ccc(Cl)cc2)cc1 (centres undefined)	-1	?	-25%	13µM*	?	?	16µM*	?	16µM*	73%
CCOc1ccc2nc(N3CCCC(C(=O)NCCc4ccc(OCC)c(OCC)c4)C3)sc2c1 (centres undefined)	6	.	-1%	-1%	.	.	.	.	.	.
COc1ccc(C(=O)Nc2ccc(OCc3ccccc3)cc2)cc1[N+](=O)[O-]	6	.	2%	17%	.	16	.	.	.	.
Nc1cnccn1	.	.	0%	-17%	.	.	.	.	.	.
Cc1ccc(NCCC(=O)c2cccc([N+](=O)[O-])c2)cc1	-6	i	-73%	10µM*	10%	-7	23µM*	?	?	19%
O=C(COc1ccc(Cl)cc1Cl)NCCSc1ccc(Cl)cc1	-1	i	-17%	16µM*	-21%	14	?	?	?	64%
O=C(O)Cn1c(=O)n(Cc2ccc(Br)cc2F)c(=O)c2ccc(Cl)cc21	.	i	.	.	2%	.	.	.	.	.
CCOC(=O)C1=C(N)OC(C)=C(C#N)C1c1ccco1 (centres undefined)	3	i	-8%	?	4%	15	.	.	.	.
CCOC(=O)C1CCN(C(c2cccnc2)c2c(NC(=O)c3ccco3)sc(C)c2C)CC1 (centres undefined)	-3	i	-53%	7.9µM*	?	-26	21µM*	?	?	18%
C#Cc1ccc(-c2ccccc2F)cc1	.	i	.	.	6%	.	.	.	.	.
O=C(c1ccco1)N1CCN(C(=O)C2CCCc3c2[nH]c2ccc(Cl)cc32)CC1 (centres undefined)	4	i	-34%	1µM*	27%	6	?	?	?	10%
COc1ccc(-c2csc(NC(=O)c3ccccc3NS(=O)(=O)c3ccc(F)c(F)c3)n2)cc1	24	?	-42%	1.8µM*	7.1µM*	-13	2.3µM*	1.5µM*	1.8µM*	-9%
Cc1ccccc1-c1cc(C(=O)Nc2sc(C(=O)OC(C)C)c(C)c2C#N)c2ccccc2n1	9	?	-35%	3.5µM*	?	-68*	5.2µM*	1.5µM*	5.8µM*	55%
CC[C@]12c3[nH]c4cc(-c5ccco5)ccc4c3CCN1C(=O)[C@@H](CC(=O)NCC13CC4CC(CC(C4)C1)C3)C[C@@H]2C(=O)N1CCN(C(=O)c2ccco2)CC1	0	?	0%	13µM*	?	-7	?	-20%	?	28%
Cn1c(Cc2ccccc2)nnc1SCC(=O)NC1CCCCC1	-2	i	2%	2%	9%	-23	.	.	.	.
O=C(NCC1CCC2(CCN(Cc3cnn(-c4ccc(F)cc4)c3)CC2)O1)c1ccccc1 (centres undefined)	.	i	.	.	.	.	.	.	.	.
COc1ccc(-c2cc(C(=O)N(C)CC(=O)Nc3cccc(F)c3)c3ccccc3n2)cc1	1	?	-11%	?	-10%	15	18µM*	?	?	82%
COc1cc(CN(C(=O)c2ccccc2[N+](=O)[O-])c2ccccn2)cc(OC)c1OC	7	i	-10%	?	-3%	.	.	.	.	.
Cc1ccc(S(=O)(=O)N2[C@@H](c3ccc(F)cc3)C(C(=O)O)=CC[C@H]2c2cccc(C)c2)cc1	-4	i	-8%	-1%	1%	?	.	.	.	.
